The list is not random: actives were taken first. Their share in the collection is about 13%.
ALDH1A1 inh: qHTS Assay for Inhibitors of Aldehyde Dehydrogenase 1 (ALDH1A1). Aldehyde dehydrogenase 1A1 (Homo sapiens), P00352. Purified ALDH1A1, NADH fluorescence, propionaldehyde substrate. Potency, µM (series often up to 75.3 µM), inactives show at the highest dose activity, negative = inhibition, most hits filed as inhibitors. 7.3% of 220,000 active. AID 1030, 2008; active means well fitted inhibition curve with a large enough effect, not every such curve was filed as active; inconclusive means small, poorly fitted or top-dose-only effect, or another doubt; inactive means no such curve, though single readings can be large or run the other way;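 further: potency means the concentration at half of the fitted maximal effect; plate controls were no enzyme wells and a reference inhibitor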
Target sequence (P00352 whole entry, looked up): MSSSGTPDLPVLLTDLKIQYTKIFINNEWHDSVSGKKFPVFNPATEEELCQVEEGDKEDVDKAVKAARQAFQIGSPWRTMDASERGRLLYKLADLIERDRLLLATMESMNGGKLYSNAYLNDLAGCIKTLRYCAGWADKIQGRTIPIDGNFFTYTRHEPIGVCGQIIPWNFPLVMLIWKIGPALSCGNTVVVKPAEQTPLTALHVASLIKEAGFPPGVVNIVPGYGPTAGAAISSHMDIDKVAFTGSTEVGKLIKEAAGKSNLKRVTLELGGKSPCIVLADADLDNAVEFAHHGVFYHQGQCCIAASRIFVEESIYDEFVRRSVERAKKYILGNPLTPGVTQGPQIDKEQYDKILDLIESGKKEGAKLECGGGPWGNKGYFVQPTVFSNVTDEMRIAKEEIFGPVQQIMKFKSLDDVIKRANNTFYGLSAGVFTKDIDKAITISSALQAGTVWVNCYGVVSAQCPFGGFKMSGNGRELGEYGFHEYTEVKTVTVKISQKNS
G9a block: qHTS Assay for Inhibitors of Histone Lysine Methyltransferase G9a; G9a H3K9 monomethylation, AlphaScreen, 2 h; Potency, µM (series often up to 102 µM), for the others: top-dose activity, negative = inhibition, most hits filed as inhibitors; 8.8% of 350,000 active; AID 504332, 2011; further: potency means the concentration at half of the fitted maximal effect; on the % scale 0 is the no-effect control and ±100 the full control effect; nearly all actives have a fitted effect of over 75% in size
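Step 1: enzyme (final 20 nM) with compound, 15 min RT. Step 2: substrate peptide 500 nM and SAM 20 uM, 2 h RT. Step 3: anti-H3K9me1 antibody and AlphaScreen beads, 10 min, then plate read.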
JMJD2E inh: qHTS Assay for Inhibitors of Human Jumonji Domain Containing 2E (JMJD2E); AID 2147, 2009; Lysine-specific demethylase 4E (Homo sapiens), B2RXH2; 1.6% of 230,000 active; Potency, µM (series often up to 57.1 µM), inactives show at the top dose activity change, negative = inhibition, actives largely listed as inhibitors; JMJD2E catalytic domain, FDH-coupled NADH fluorescence (FDH is formaldehyde dehydrogenase);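 further: potency means the concentration at half of the fitted maximal effect; 0% = wells with enzyme and -100% = buffer wells without enzyme; nearly all actives have a fitted effect of over 50% in size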
miR-21 act: qHTS Assay for Modulators of miRNAs and/orActivators of miR-21; Potency, µM (highest dose often 38.3 µM), for the others: top-dose activity change, positive = activation, hits mostly activators; AID 2288, 2010; 340,000 tested, under 10 active; HeLa miR-21 FLuc reporter, luciferase, 48 h;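 further: % of control where 0% means no effect; miR-21 action dims this reporter so a rising signal means less miR-21 action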
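HeLa cells endogenously expressing miR-21, stably carrying CMV-driven firefly luciferase with a downstream miR-21 binding site, 2000 cells/well. Titrations up to approximately 40 uM, 48 hours; luciferase luminescence read.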
Lamin A splicing: qHTS Assay for Modulators of Lamin A Splicing. HeLa LMNA splicing GFP/RFP minigene ratio, 48 h. Potency, µM (doses to about 46.1 µM), without a hit: at the top dose ratio change, negative = inhibition, most hits filed as inhibitors. 0.01% of 200,000 active. AID 1487, 2009; active means well fitted inhibition curve with a large enough effect in the signal ratio, with a control signal flat, not every such curve was filed as active; inconclusive means small, poorly fitted or top-dose-only effect, or effect the other way, or a change in a side signal; the % refers to the signal ratio; further: potency means the concentration at half of the fitted maximal effect; on the % scale 0 is the no-effect control and ±100 the full control effect
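S3 HeLa cells stably expressing lamin A-EGFP splicing minigene plus DsRed2, 600 cells/well, 48 h compound exposure at 37C. Laser-scanning cytometry; analysed as GFP (500-530 nm)/RFP (575-640 nm) total intensity ratio; 0.5% DMSO vehicle.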
Sfp PPTase inh: qHTS Assay for Inhibitors of Bacillus subtilis Sfp phosphopantetheinyl transferase (PPTase); 4'-phosphopantetheinyl transferase ffp (Bacillus subtilis), Q9F4F7; Biochemical Sfp PPTase activity, qHTS; Potency, µM, inactives show largest response in the series, negative = inhibition, most hits filed as inhibitors; 3.5% of 310,000 active; AID 1490, 2009;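 further: the enzyme is Sfp with the accession as filed and its product quenches rhodamine fluorescence; potency means the concentration at half of the fitted maximal effect; 0% = enzyme reaction without inhibitor and -100% = no enzyme wells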
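Fluorescence-quenching assay: 15 nM Sfp-PPTase preincubated 15 min at room temperature with compound, then 5 uM rhodamine-CoA and 12.5 uM BHQ-2-labelled YbbR peptide added. Fluorescence (ex 525/em 598 nm) read at start and after 30 min; difference gives rate.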
* marks the source's active call; other numbers are inactive results; ? = inconclusive; . = no result shown; ! = not confirmed by another sample; [ ] = remark or other dose. Unless noted, the call rests on the fitted dose curve; in most records, active means well fitted curve in the direction sought with a large enough effect; inconclusive means small, poorly fitted or top-dose-only effect, or another doubt; inactive means no such curve, though single readings can be large; an effect the other way counts as inactive or inconclusive.

SMILES	ALDH1A1 inh	G9a block	JMJD2E inh	miR-21 act	Lamin A splicing	Sfp PPTase inh
COc1cccc(OCc2nnc(SCC(=O)NCc3ccco3)n2CCc2ccccc2)c1	22µM*	?	1%	-6%	29%	50µM*
CCCn1c(C)nc2c(NCC3CCCN3CC)nc(C)nc21 (stereo not drawn)	-3%	.	11%	.	.	21%
CCn1c2ccccc2c2cc(/C=N/n3c(C)nnc3C)ccc21	?	23%[12.7 µM]	-3%	13%	?	50µM*
COc1ccc(C(NC(=O)/C=C/c2ccco2)c2ccc(OC)cc2)cc1	?	8.9µM*	-7%	-7%	-8%	25µM*
CCCN(CC(=O)Nc1ccccc1OC)C(=O)Cc1ccccc1F	.	27%	.	-1%	.	11%
CC(=O)c1ccc(C(=O)Nc2sc3c(c2C(N)=O)CCN(Cc2ccccc2)C3)cc1	.	?	.	9%	.	8%
O=C1CC(NS(=O)(=O)c2cccnc2)CN1c1ccc(Cl)cc1 (stereo not drawn)	.	-8%	.	.	.	.
CCOc1ccccc1Nc1nc2ccccc2nc1NS(=O)(=O)c1ccc(Cl)cc1	.	-9%[59 µM]	.	-1%	.	.
CC(C)c1ccc(NC(=O)CSc2n[nH]c(=O)n2-c2ccc3c(c2)OCCO3)cc1	11µM*	.	2%	-6%	.	3%
O=C(CNc1ccc2ccccc2c1)N/N=C/c1ccncc1	.	1.4µM*	.	-7%	.	-21%
CCCCn1c(SCC(=O)NC(C)CC)nc2ccc(N3CCOCC3)cc2c1=O (stereo not drawn)	?	?	?	-3%	8%	56µM*
O=C1c2ccccc2NC(c2ccc(O)c(O)c2)N1c1ccccc1Cl (stereo not drawn)	.	45µM*	.	-42%	.	2%
O=C(CCl)NC(Cc1ccccc1)c1ccccc1 (stereo not drawn)	1.4µM*	-30%	-3%	?	.	11%
COc1ccc(OC)c(CNC(=O)CN2CC(C)Sc3ccccc32)c1 (stereo not drawn)	.	?	.	-11%	3%[46 µM]	.
Cc1cc(OC(=O)c2ccccc2C(F)(F)F)c([N+](=O)[O-])c(=O)[nH]1	.	?	.	-1%	.	18%
CSc1ccc(CN(C)CC(=O)Nc2c(F)cccc2F)cc1	?	6.3µM*	?	6%	?	?
CCOC(=O)Cc1csc(/N=C/c2c(O)n(-c3ccccc3C(F)(F)F)c(=O)c3ccccc23)n1	?	-11%[59 µM]	?	-1%	?	-1%
O=S(=O)(Nc1ccn(-c2ccccc2)n1)c1ccc(Br)cc1	-15%	14µM*	?	-46%	-9%	-14%
COc1ccccc1NC(=O)C(C)OC(=O)CCCOc1ccccc1 (stereo not drawn)	.	62%	.	.	.	.
CNc1ncncc1-c1ccccc1CN(C)C	?	-7%[0.501 µM]	.	.	10%	7%
N/C(=N\OC(=O)CC1CCCCC1)c1ccc(Cl)cc1	.	64%	.	-12%	.	11%
Cc1cc(C(=O)OCC(=O)c2ccc(Cl)c([N+](=O)[O-])c2)c2cccc(C)c2n1	13µM*	?	-19%	-5%	-9%	4%
COc1ccc(N2C(=O)CSC2c2cccs2)cc1 (stereo not drawn)	?	50µM*	-8%	-10%	?	10%
O=C(CNc1ccc(Cl)cc1)c1ccc(Br)cc1	10µM*	-45%	-1%	5%	?	7%
Cc1cccc(OCC(=O)O/N=C(\N)Cc2ccc([N+](=O)[O-])cc2)c1	-8%	35µM*	-14%	3%	-9%[46 µM]	-6%
SMILES	ALDH1A1 inh	G9a block	JMJD2E inh	miR-21 act	Lamin A splicing	Sfp PPTase inh
CCSC1=NC(C)(C)C=C(/C=C/c2ccc(Cl)cc2Cl)N1	-12%	50µM*	-11%	8%	?	?
COc1ccc2nc(/C=N/NC(=O)[C@@H]3CCCN3C(=O)OC(C)(C)C)ccc2c1	.	-141%[59 µM]	?	-51%	.	89µM*
Cc1ccc(C(=O)N(CCCN(C)C)c2nc3ccc(Cl)cc3s2)cc1C	?	71µM*	1%	7%	11%[9.22 µM]	56µM*
CC(=O)c1ccc(Nc2nc3ccccc3nc2NS(=O)(=O)c2cccs2)cc1	.	3%	.	2%	.	31%
CCOc1ccc(NS(=O)(=O)c2ccc(C(=O)N(C)C)s2)cc1	.	-1%[59 µM]	.	-6%	-3%[46 µM]	.
Cc1ccc(C(NC(=O)N2CCCCC2)=C(Cl)Cl)cc1F	0.11µM*	9%[59 µM]	6%	0%	?	0%
Oc1ccc(/C=N/n2c(-c3ccccc3)n[nH]c2=S)cc1Br	.	0.89µM*	.	-1%	.	-26%
O=C(CSc1ccccc1)Nc1ccc2c(c1)OCO2	.	3%	.	-63%	.	10%
Cc1ccccc1NC(=O)CSCc1cc(=O)n2ccsc2n1	.	9%	.	-1%	.	14%
CC1CC(C)(C)CC2(C1)NC(=O)N(CC(=O)N1CCN(Cc3ccc(C#N)cc3)CC1)C2=O (stereo not drawn)	.	50µM*	.	.	.	.
CCOC(=O)C1(Cc2ccc(OC)cc2)CCN(C(=O)c2sc(C)nc2C)CC1	?	?	-2%	1%	-5%[46 µM]	14%
COc1cccc(CNC(=O)CCC2CCCN(C(=O)Cc3ccccc3F)C2)c1 (stereo not drawn)	11µM*	.	12%	-5%	.	9%
Cc1cccc(Cc2c(C)[nH]c(=O)c(C#N)c2C)c1	-3%	9%	?	-15%	.	10%
C/C(N)=C(/C#N)C(=O)COC(=O)c1cc(C)n(-c2ccc(F)cc2)c1C	13µM*	?	3%	-7%	?	17%
CC(C)NC(=O)CSc1nc2ccccc2n1-c1ccccc1	?	-19%[59 µM]	10%	0%	1%	19%
CCCC(c1nnnn1C(C)(C)CC)N(Cc1ccco1)Cc1cc2ccc(OC)cc2[nH]c1=O (stereo not drawn)	32µM*	-3%[12.7 µM]	?	-1%	?	-8%
COc1ccc(S(=O)(=O)NCC(c2ccc(N(C)C)cc2)N2CCOCC2)cc1 (stereo not drawn)	.	-25%[12.7 µM]	.	3%	7%[46 µM]	.
C=CCNC(=O)CN1CCN(Cc2ccc3c(c2)OCO3)CC1	.	.	.	0%	.	-6%
Cc1cccc(Cn2nnc3c(=O)[nH]c(C4CCCN(C(=O)c5ccc(C(C)(C)C)cc5)C4)nc32)c1 (stereo not drawn)	.	-38%[59 µM]	.	26%	.	.
Cc1cc(Cl)ccc1NS(=O)(=O)c1ccc2c(c1)CC(C)N2C(=O)C1CCC1 (stereo not drawn)	.	2%[59 µM]	.	15%	?	.
CC(O)CSc1nc2c(c(=O)[nH]c(=O)n2C)n1Cc1ccccc1Cl (stereo not drawn)	.	45µM*	.	-14%	.	-21%
